Shown are actives, neighbours in structure and some others; about 2.5% of the full set was active somewhere.
MCL1-BIM inh: inhibitors of human MCL1 binding to BIM-BH3 peptide; Q07820; GST-MCL1 / FITC-Bim-BH3 fluorescence polarization; inhibition, % at 10.9 µM; hit rate 0.68% among 320,000; AID 2057;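 active = inhibition above the mean inhibition of all tested compounds plus 3 SD, set per campaign, cut at about 40% in these data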;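 also: higher means more loss of mP so more displacement of Bim peptide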
Target sequence (Q07820 whole entry, looked up): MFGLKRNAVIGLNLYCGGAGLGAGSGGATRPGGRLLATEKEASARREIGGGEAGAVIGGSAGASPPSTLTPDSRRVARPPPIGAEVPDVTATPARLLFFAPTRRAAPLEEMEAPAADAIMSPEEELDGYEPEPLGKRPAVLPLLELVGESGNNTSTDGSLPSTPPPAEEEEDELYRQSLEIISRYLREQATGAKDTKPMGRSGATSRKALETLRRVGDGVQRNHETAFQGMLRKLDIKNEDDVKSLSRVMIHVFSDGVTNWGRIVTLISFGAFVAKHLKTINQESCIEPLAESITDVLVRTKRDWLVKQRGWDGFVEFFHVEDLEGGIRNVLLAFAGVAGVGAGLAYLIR
Mcl-1 Bim block: inhibitors of Bim-Mcl-1 interaction, human. Bead-based flow cytometry, Bim peptide-Mcl-1 binding. inhibition, % at 10 µM. hit rate 0.1% among 190,000. AID 1009; in the data active = inhibition above about 40%
Mcl1-Noxa inh: disrupts binding of human Mcl-1 to Noxa peptide; Q07820; TR-FRET Mcl-1/Noxa peptide binding, 2 h; inhibition, % at 21.7 µM; hit rate 1.5% among 220,000;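 active = compounds that cut the protein-peptide binding signal by more than 50% relative to plate controls in a single-dose test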;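 also: His-tagged Mcl-1 with rhodamine Noxa BH3 peptide and terbium anti-His antibody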
Mcl1 Bid PPI: Mcl-1/Bid interaction inhibition. inhibition, % at 21.7 µM. Q07820. hit rate 0.97% among 220,000. TR-FRET Mcl-1/Bid-Dy647 peptide binding, 1536-well;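 active = compounds that cut the binding signal by more than half at the single screening dose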;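 also: His-tagged Mcl-1 with europium anti-His antibody binding Bid BH3 peptide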
14-3-3 Bad PPI: disrupts binding of bovine 14-3-3 zeta to phospho-Bad peptide. P63103. TR-FRET 14-3-3zeta/Dy647-pBad peptide displacement, 1 h. inhibition, % at 21.7 µM. hit rate 0.71% among 220,000. AID 781;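 active = inhibition above about 70%, limit read from the data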
Each line names hits and unclear results; the compound was inactive in the other large screens; [ ] = another dose, or the depositor's remark.

COc1ccc(CCNC(=O)c2ccc3nc(-c4ccco4)c(-c4ccco4)nc3c2)cc1OC	Mcl1-Noxa inh 99
CCC(c1nnnn1C1CCCC1)N1CCN(c2ccccc2F)CC1 (configuration not stated)	none
OCCN1CCN(CC(O)COc2ccc3ccccc3c2)CC1 (configuration not stated)	none
CC(=O)c1sc(NC(=O)COc2ccccc2)nc1C	none
O=C(CCC(=O)c1cccs1)Nc1ccc(N2CCCCC2)cc1	Mcl1-Noxa inh 57
Cc1nc2cc(-c3ccccc3)nn2c(N)c1-c1ccccc1	none (no result: Mcl-1 Bim block, Mcl1-Noxa inh, Mcl1 Bid PPI, 14-3-3 Bad PPI)
Cc1nc2c(c(N3CCOCC3)n1)OCC(=O)N2	14-3-3 Bad PPI 74
COC(=O)C1=C(C(=O)OC)[C@@H]2N(C)c3ccc(OC)cc3[C@@]23C[C@@H](C(=O)OC)N(C(=O)NC2CCCCC2)C3=N1	none (no result: Mcl-1 Bim block, Mcl1-Noxa inh, Mcl1 Bid PPI, 14-3-3 Bad PPI)
COc1cc(C)ccc1OCCOCCOc1ccc(C)cc1[N+](=O)[O-]	none
O=C(NCCc1csc(-c2cccnc2)n1)c1cccs1	Mcl1 Bid PPI 86
O=C(Nc1ccc(S(=O)(=O)Nc2nccs2)cc1)c1ccc(=O)[nH]c1	Mcl1-Noxa inh 62
CC(C)(C)C(O)/C=C/c1ccc2c(c1)OCO2 (configuration not stated)	none (no result: Mcl-1 Bim block, Mcl1-Noxa inh, Mcl1 Bid PPI, 14-3-3 Bad PPI)
N/C(=N\OCC(=O)Nc1ccccc1)c1nonc1N	none
COc1ccc2c(c1OC)C(=O)N1C(C(=O)O)Cc3c([nH]c4ccccc34)C21 (configuration not stated)	MCL1-BIM inh 47
O=C1NN(c2ccccc2)C(=O)/C1=C\c1ccc(-c2cc([N+](=O)[O-])ccc2O)o1	Mcl1-Noxa inh 87 (no result: MCL1-BIM inh)
CSc1nc(=O)n2cccc(C)c2n1	14-3-3 Bad PPI 97.2[fluorescence artefact?]
CSc1ccccc1NC(=O)CN(C)CC(=O)Nc1ccc(N2CCOCC2)cc1	Mcl-1 Bim block 48
O=C1Nc2ccccc2C1(O)c1ccccc1O (configuration not stated)	none (no result: Mcl-1 Bim block, Mcl1-Noxa inh, Mcl1 Bid PPI, 14-3-3 Bad PPI)
CC(C)N1CCN(Cc2cccs2)CC1CCO (configuration not stated)	none (no result: MCL1-BIM inh)
O=C(NC(=S)Nc1ccccc1N1CCOCC1)c1cccs1	none
COc1ccc(/C=C2\C(=O)N(c3c(Cl)cc(Cl)cc3Cl)N=C2NC(=O)c2cccc([N+](=O)[O-])c2)cc1	Mcl1-Noxa inh 106.4
Cc1ccc(C(C[N+](=O)[O-])c2c(N)n(C)c(=O)n(C)c2=O)cc1 (configuration not stated)	none (no result: Mcl-1 Bim block)
CN(C)c1ccc(NC(=O)c2cccc(C(=O)Nc3ccc(N(C)C)cc3)n2)cc1	Mcl1-Noxa inh 86
Cc1ccc2nc(CCc3ccc(N)cc3)[nH]c2c1	none (no result: Mcl-1 Bim block, Mcl1-Noxa inh, Mcl1 Bid PPI, 14-3-3 Bad PPI)
CCCc1nnc(SCC(=O)N2CCOCC2)n1CC1CCCO1 (configuration not stated)	none
CC1CCN(CCOc2cc(Cl)ccc2Cl)CC1	none
CCOC(=O)c1ccc2[nH]c3c(c2c1)CCCC3O (configuration not stated)	none
COc1ccc(NC(=O)c2cc(-c3ccc(C)o3)nc3ccccc23)cc1OC	Mcl1-Noxa inh 64
Cc1cc(O)ccc1NC(=O)c1ccccc1	none
O=C(c1cccs1)N1CCN(Cc2cccnc2)CC1	14-3-3 Bad PPI 76
Cc1c(/C(O)=C2/C(=O)C(=O)N(CCN(C)C)C2c2ccc(C(C)C)cc2)cnn1-c1ccccc1 (configuration not stated)	14-3-3 Bad PPI 88 (no result: Mcl-1 Bim block)
Cc1ccccc1C(=O)Nc1cccc(-c2ccc3nncn3n2)c1	none
COc1cc(OC)c(-c2nn3c(-c4ccco4)nnc3s2)cc1OC	Mcl1-Noxa inh 64.4 (no result: MCL1-BIM inh)
COc1cccc(CNC(=O)CCC2CCCN(C(=O)CCC(F)(F)F)C2)c1 (configuration not stated)	none
CCOc1cccc(/C=C2/NC(=O)N(CC(=O)Nc3cccc(C)c3)C2=O)c1O	none
COc1cc2c(cc1OC)-c1cc3ccc4c(c3c[n+]1CC2)OCO4	MCL1-BIM inh active
COc1ccc(Nc2nc(NCc3ccco3)nc(N/N=C/c3ccccc3)n2)cc1	14-3-3 Bad PPI 81.3
CC(=O)Nc1scc(C)c1-c1nc2ccccc2s1	none (no result: Mcl-1 Bim block)
CCOC(=O)c1c(C)[nH]c2cc(Br)c(O)cc12	none
CN1CCN(S(=O)(=O)c2ccc(N3CCN(C(c4ccccc4)c4ccccc4)CC3)nc2)CC1	none
O=C(NNC(=O)c1sc2ccccc2c1Cl)Nc1ccc(Cl)cc1	none
CCCCN(C(=O)CSc1nnc(-c2ccc(OC)cc2)n1CC)c1c(N)n(Cc2ccccc2)c(=O)[nH]c1=O	Mcl1-Noxa inh 60.4
Nc1c2c(nc3ccc(Br)cc13)N(c1ccccc1)CC2	none
CC(C)c1ccc(CNC(=O)CSCC(=O)Nc2ccc3ccccc3c2)cc1	none (no result: Mcl1-Noxa inh)
